# Reference: PubChem BioAssay (NCATS)
# Results filed as inconclusive are left out. Active and inactive are the calls of the source. Calls come from the whole dose curve; as a rule, active = well fitted inhibition curve with a large enough effect; inconclusive = small, poorly fitted or top-dose-only effect; inactive = flat fitted curve, though single readings scatter.
# System: WaGa
# Assay: qHTS assay to identify novel small-molecules to repurpose for Merkel cell carcinoma treatment (AID 1296009); note: nearly all actives have a fitted effect of over 60% in size
# Settings: MCC and control cell lines, CellTiter-Glo viability, 72 h; series mostly up to 46 µM; activity change, negative = cytotoxicity: at the top concentration
# Procedure, shortened: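 Cell viability, measured as CellTiter-Glo luminescence, was normalized between DMSO and no-cell wells. The cells had been exposed to 8- or 11-point compound dilutions for 72 hr at 37 degree celsius.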
# % is set by controls: 0 for no effect and ±100 for the full control effect; potency is the fitted concentration of half-maximal effect.
Structure (SMILES),Potency,"activity change, negative = cytotoxicity"
COc1cc([C@@H]2c3cc4c(cc3[C@@H](O)C3COC(=O)C32)OCO4)cc(OC)c1O (some centres undefined),0.0526 µM (active),
CN[C@@H]1Cc2cccc3[nH]c(=O)n(c23)C1,,-1.86% (inactive)
C[C@]12Cc3cn[nH]c3C[C@@H]1CC[C@@H]1[C@H]2CC[C@@]2(C)[C@H]1CC[C@]2(C)O,,-4.65% (inactive)
COc1ccc2c(c1)[C@]13CCCCC1C(C2)N(C)CC3 (some centres undefined),,1.45% (inactive)
CC=C(C)C(=O)O[C@H]1C(C)=C2[C@@H]3OC(=O)[C@@](C)(O)[C@@]3(O)[C@@H](OC(=O)CCC)C[C@](C)(OC(C)=O)[C@@H]2[C@@H]1OC(=O)CCCCCCC,1.66 µM (active),
C[C@@]12OC(=O)[C@]1([C@@H](O)[C@@H]1C=CCCC1)NC(=O)[C@H]2CCCl,0.662 µM (active),
O=c1cccc2n1CC1CNC[C@H]2C1,2.35 µM (active),
CC(=Cc1csc(C)n1)[C@@H]1C[C@H]2O[C@]2(C)CCC[C@H](C)[C@@H](O)[C@@H](C)C(=O)C(C)(C)[C@@H](O)CC(=O)O1,,-46.7% (inactive)
COC1=CC(C)=C[C@@H](C)[C@@H](O)[C@@H](C)CC(C)=CC=C[C@H](OC)[C@H]([C@@H](C)[C@@H](O)[C@H](C)[C@@]2(O)C[C@@H](O)[C@H](C)[C@@H](C(C)C)O2)OC1=O,0.118 µM (active),
